Reference: PubChem BioAssay (NCI)
Compounds without any hit were thinned out: in the full panel of roughly 83,000, 20% have a hit.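 Values shown are percent growth following 48 h exposure of cells in 96-well plates to a single concentration of compound; below 10 was considered active.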 Activity calls are given as the source filed them.

Assays:
Assay in all cases: NCI-60 one-dose screen, 48 h (100 = growth as untreated, 0 = no growth, -100 = all killed)
Settings in all cases: 10 µM unless noted
NCI-H23 lung = system: NCI-H23 lung
NCI-H226 lung = system: NCI-H226 lung
NCI-H322M lung = system: NCI-H322M lung
HOP-62 NSCLC = system: HOP-62 NSCLC
NCI-H460 lung = system: NCI-H460 lung
HOP-92 NSCLC = system: HOP-92 NSCLC
NCI-H522 lung = system: NCI-H522 lung
A549/ATCC NSCLC = system: A549/ATCC NSCLC
786-0 renal = system: 786-0 renal
COLO 205 colon = system: COLO 205 colon
DU-145 prostate = system: DU-145 prostate
K-562 leukemia = system: K-562 leukemia
MALME-3M melanoma = system: MALME-3M melanoma
MDA-MB-231 breast = system: MDA-MB-231 breast
RXF 393 renal = system: RXF 393 renal
SF-268 CNS = system: SF-268 CNS
SF-295 CNS = system: SF-295 CNS
SF-539 CNS = system: SF-539 CNS
UACC-257 melanoma = system: UACC-257 melanoma
M14 melanoma = system: M14 melanoma

Measured: growth

CN1C(=O)C(=Cc2cn(CCCCCCn3c4ccccc4c(=O)c4ccccc43)c3ccccc23)C(=O)N(C)C1=O
inactive: NCI-H23 lung 79.9% | NCI-H322M lung 99.4% | HOP-62 NSCLC 89.1% | NCI-H460 lung 85.1% | HOP-92 NSCLC 97.5% | NCI-H522 lung 94.9% | A549/ATCC NSCLC 103% | 786-0 renal 97.4% | COLO 205 colon 102% | DU-145 prostate 105% | K-562 leukemia 88.3% | MALME-3M melanoma 103% | MDA-MB-231 breast 103% | RXF 393 renal 115% | SF-268 CNS 94.6% | SF-295 CNS 95% | SF-539 CNS 86% | UACC-257 melanoma 104% | M14 melanoma 94%
active: NCI-H226 lung -20.8%

COC(=O)CC[C@H](Cc1ccccc1)NC(=O)c1csc([C@@H](C[C@H](C(C)C)N(C)C(=O)[C@@H](NC(=O)[C@H]2CCCCN2C)C(C)C)OC(C)=O)n1
active: HOP-92 NSCLC -1.54% | NCI-H522 lung 9.28% | COLO 205 colon -49.7% | SF-539 CNS 9.4%
inactive: NCI-H23 lung 51% | NCI-H226 lung 83% | NCI-H322M lung 51% | HOP-62 NSCLC 52.7% | NCI-H460 lung 21.7% | A549/ATCC NSCLC 40.4% | 786-0 renal 34.8% | DU-145 prostate 39.1% | K-562 leukemia 24.4% | MALME-3M melanoma 74.2% | MDA-MB-231 breast 36.8% | RXF 393 renal 69.6% | SF-268 CNS 26.6% | SF-295 CNS 32% | UACC-257 melanoma 66.6% | M14 melanoma 20.2%

CC(=O)OC1CCC2(C)C(CCC3C2CC(=O)C2(C)C3CC(Sc3ccc(N(CCCl)CCCl)cc3)C2C(C)=O)C1 (stereo not given)
active: COLO 205 colon 9.14% | K-562 leukemia 7.43%
inactive: NCI-H23 lung 97.3% | NCI-H226 lung 83.7% | NCI-H322M lung 104% | HOP-62 NSCLC 108% | NCI-H460 lung 32.5% | HOP-92 NSCLC 109% | NCI-H522 lung 83% | A549/ATCC NSCLC 55.6% | 786-0 renal 82.6% | DU-145 prostate 100% | MALME-3M melanoma 139% | MDA-MB-231 breast 85.6% | RXF 393 renal 107% | SF-268 CNS 85.9% | SF-295 CNS 67.6% | SF-539 CNS 13.7% | UACC-257 melanoma 90.3% | M14 melanoma 81%

COc1ccc(S(=O)(=O)N(Cc2ccc3c(c2)C=CC(C)(C)O3)c2ccccc2)cc1OC
inactive: NCI-H23 lung 47.6% | NCI-H226 lung 55.4% | NCI-H322M lung 102% | HOP-62 NSCLC 87.1% | NCI-H460 lung 76.7% | HOP-92 NSCLC 88.2% | NCI-H522 lung 61.5% | A549/ATCC NSCLC 79.1% | 786-0 renal 87.1% | COLO 205 colon 64.7% | DU-145 prostate 96.6% | K-562 leukemia 63.2% | MALME-3M melanoma 83.4% | MDA-MB-231 breast 96.6% | RXF 393 renal 77.2% | SF-268 CNS 87.4% | SF-295 CNS 70.6% | SF-539 CNS 97.3% | UACC-257 melanoma 61.9% | M14 melanoma 87.6%
